Test results from PubChem BioAssay (NCI).
The panel holds about 83,000 compounds, 20% with a hit somewhere; the sample as a whole holds those more often.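 Cells were grown in 96-well plates and exposed to the test compound at a single concentration for 48 hours; results are reported as percent growth, with values below 10 considered active.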 The source made the active and inactive calls.

Key:
Experiment in all cases: NCI-60 one-dose screen, 48 h (100 = growth as untreated, 0 = no growth, -100 = all killed)
Conditions in all cases: 10 µM unless noted
NCI-H23 lung = system: NCI-H23 lung
NCI-H226 lung = system: NCI-H226 lung
NCI-H322M lung = system: NCI-H322M lung
HOP-62 NSCLC = system: HOP-62 NSCLC
NCI-H460 lung = system: NCI-H460 lung
HOP-92 NSCLC = system: HOP-92 NSCLC
NCI-H522 lung = system: NCI-H522 lung
A549/ATCC NSCLC = system: A549/ATCC NSCLC
786-0 renal = system: 786-0 renal
COLO 205 colon = system: COLO 205 colon
DU-145 prostate = system: DU-145 prostate
K-562 leukemia = system: K-562 leukemia
MALME-3M melanoma = system: MALME-3M melanoma
MDA-MB-231 breast = system: MDA-MB-231 breast
RXF 393 renal = system: RXF 393 renal
SF-268 CNS = system: SF-268 CNS
SF-295 CNS = system: SF-295 CNS
SF-539 CNS = system: SF-539 CNS
UACC-257 melanoma = system: UACC-257 melanoma
M14 melanoma = system: M14 melanoma

Measured: growth

Fc1ccccc1-c1cnn2cc(-c3ccccc3)cnc12
inactive: NCI-H23 lung 95.5% | NCI-H226 lung 94.3% | NCI-H322M lung 95.5% | HOP-62 NSCLC 103% | NCI-H460 lung 98.2% | HOP-92 NSCLC 100% | NCI-H522 lung 97.7% | A549/ATCC NSCLC 94.2% | 786-0 renal 97.2% | COLO 205 colon 118% | DU-145 prostate 110% | K-562 leukemia 83.5% | MALME-3M melanoma 109% | MDA-MB-231 breast 108% | RXF 393 renal 94.9% | SF-268 CNS 88.9% | SF-295 CNS 98.2% | SF-539 CNS 103% | UACC-257 melanoma 110% | M14 melanoma 105%

Nc1nc(Nc2cccnc2)sc1C(=O)c1ccccc1F
inactive: NCI-H23 lung 37.9% | NCI-H226 lung 24.4% | NCI-H322M lung 54.7% | HOP-62 NSCLC 21.2% | NCI-H460 lung 21.7% | HOP-92 NSCLC 51.8% | NCI-H522 lung 71.4% | A549/ATCC NSCLC 27% | 786-0 renal 18.2% | COLO 205 colon 20.5% | DU-145 prostate 17.8% | K-562 leukemia 66.5% | MALME-3M melanoma 157% | MDA-MB-231 breast 83.1% | SF-268 CNS 20.8% | SF-295 CNS 34.9% | UACC-257 melanoma 72.9% | M14 melanoma 59.2%
active: RXF 393 renal -42% | SF-539 CNS -3.32%

Cn1cc(-c2csc(-c3c[nH]c4ccc(F)cc34)n2)c2cnccc21
active: HOP-62 NSCLC -55.1% | NCI-H460 lung -54.3% | HOP-92 NSCLC -47% | NCI-H522 lung -78.5% | A549/ATCC NSCLC 5.33% | 786-0 renal -94.5% | COLO 205 colon -93.2% | DU-145 prostate -19.6% | K-562 leukemia -55.4% | MALME-3M melanoma -94.9% | MDA-MB-231 breast -66.7% | RXF 393 renal -90.8% | SF-268 CNS -25.4% | SF-295 CNS -75.4% | SF-539 CNS -93.7% | UACC-257 melanoma -68.6% | M14 melanoma -87%
inactive: NCI-H23 lung 49.3% | NCI-H226 lung 52% | NCI-H322M lung 15.4%

Cc1ccc(C(=O)c2ccc(CC(=O)N=Nc3c(O)[nH]c4ccc(OC(F)(F)F)cc34)n2C)cc1
inactive: NCI-H23 lung 90% | NCI-H226 lung 91% | NCI-H322M lung 96.7% | HOP-62 NSCLC 93.3% | NCI-H460 lung 103% | HOP-92 NSCLC 116% | NCI-H522 lung 85.6% | A549/ATCC NSCLC 86% | 786-0 renal 101% | COLO 205 colon 110% | DU-145 prostate 102% | K-562 leukemia 92.5% | MALME-3M melanoma 126% | MDA-MB-231 breast 92.4% | RXF 393 renal 104% | SF-268 CNS 93.2% | SF-295 CNS 101% | SF-539 CNS 102% | UACC-257 melanoma 102% | M14 melanoma 97.6%

CN1CCN(C(=O)OCc2nc3c(N4CCOCC4)nc(Cl)nc3n2C)CC1
inactive: NCI-H322M lung 53.7% | HOP-62 NSCLC 47.3% | A549/ATCC NSCLC 25.1% | SF-295 CNS 73.4%
active: NCI-H23 lung -1.07% | NCI-H226 lung -60.8% | NCI-H460 lung 6.7% | HOP-92 NSCLC -32% | NCI-H522 lung -38.8% | 786-0 renal -95.5% | COLO 205 colon -30.8% | DU-145 prostate 1.69% | K-562 leukemia -11% | MALME-3M melanoma -65.3% | MDA-MB-231 breast -77.5% | RXF 393 renal -94.9% | SF-268 CNS 1.11% | SF-539 CNS -99% | UACC-257 melanoma -64.7% | M14 melanoma -77.4%

O=C(CC1(O)C(=O)Nc2ccc(Br)cc21)c1ccc(Cl)cc1 (stereo not given)
inactive: NCI-H23 lung 96.8% | NCI-H226 lung 80.1% | NCI-H322M lung 105% | HOP-62 NSCLC 88.7% | NCI-H460 lung 106% | HOP-92 NSCLC 86.1% | NCI-H522 lung 81% | A549/ATCC NSCLC 90.5% | 786-0 renal 114% | COLO 205 colon 109% | DU-145 prostate 107% | K-562 leukemia 98.2% | MALME-3M melanoma 103% | MDA-MB-231 breast 98.8% | RXF 393 renal 96.4% | SF-268 CNS 97.5% | SF-295 CNS 106% | SF-539 CNS 108% | UACC-257 melanoma 88.1% | M14 melanoma 99.3%

COC(=O)[C@H]1Cc2c([nH]c3ccccc23)[C@@H](c2cccs2)N1
inactive: NCI-H23 lung 104% | NCI-H226 lung 98.3% | NCI-H322M lung 100% | HOP-62 NSCLC 102% | NCI-H460 lung 105% | HOP-92 NSCLC 105% | NCI-H522 lung 78.9% | A549/ATCC NSCLC 103% | 786-0 renal 91.4% | COLO 205 colon 131% | DU-145 prostate 106% | K-562 leukemia 104% | MALME-3M melanoma 97.6% | MDA-MB-231 breast 95.1% | RXF 393 renal 107% | SF-268 CNS 98.9% | SF-295 CNS 100% | SF-539 CNS 93.1% | UACC-257 melanoma 105% | M14 melanoma 107%

O=C1OCC2=C1C(c1cccc(C(F)(F)F)c1)c1cc3c(cc1N2CCO)OCCO3 (stereo not given)
inactive: NCI-H23 lung 28.5% | NCI-H226 lung 52.3% | NCI-H322M lung 51.3% | HOP-62 NSCLC 23.5% | HOP-92 NSCLC 63.3% | A549/ATCC NSCLC 16.3% | 786-0 renal 25.5% | DU-145 prostate 16% | MALME-3M melanoma 49.5% | MDA-MB-231 breast 37.6% | RXF 393 renal 10.9% | SF-268 CNS 38.8% | UACC-257 melanoma 65.3%
active: NCI-H460 lung 7.21% | NCI-H522 lung 7.2% | COLO 205 colon -17.7% | K-562 leukemia 9.6% | SF-295 CNS 0.743% | SF-539 CNS -8.3% | M14 melanoma -6.89%

CN(C)CCN1C(=O)c2c(c3c4ccccc4n4c3c3c2c2ccccc2n3C2CC(O)C(O)C4(C)O2)C1=O (stereo not given)
inactive: NCI-H23 lung 23.1% | NCI-H226 lung 18.6% | NCI-H322M lung 34.8% | HOP-62 NSCLC 14.2% | HOP-92 NSCLC 75.9% | 786-0 renal 29.3% | COLO 205 colon 18.9% | DU-145 prostate 16.9% | K-562 leukemia 11.4% | MALME-3M melanoma 23.5% | MDA-MB-231 breast 58.4% | RXF 393 renal 29.9% | SF-268 CNS 35.2% | SF-539 CNS 24.3% | UACC-257 melanoma 34.7% | M14 melanoma 23.9%
active: NCI-H460 lung 2.33% | NCI-H522 lung -5.02% | A549/ATCC NSCLC 5.47% | SF-295 CNS 8.95%

O=C1C(N2CCOCC2)=C(I)C(=O)c2ncccc21
active: K-562 leukemia 4.52%
inactive: NCI-H23 lung 58.1% | NCI-H226 lung 84.8% | NCI-H322M lung 99.1% | HOP-62 NSCLC 55.8% | NCI-H460 lung 58.8% | HOP-92 NSCLC 123% | NCI-H522 lung 36.5% | A549/ATCC NSCLC 85.8% | 786-0 renal 90% | COLO 205 colon 102% | DU-145 prostate 84.8% | MALME-3M melanoma 87.3% | MDA-MB-231 breast 87.1% | RXF 393 renal 72.6% | SF-268 CNS 71.5% | SF-295 CNS 97.3% | SF-539 CNS 82.7% | UACC-257 melanoma 85% | M14 melanoma 87.1%

CCCN1C(=O)/C(=c2\sc3n(c2=O)NC2C(N=3)N(CC)C(=O)N2CC)c2ccccc21 (stereo not given)
inactive: NCI-H23 lung 38.8% | NCI-H226 lung 69.3% | NCI-H322M lung 55% | HOP-62 NSCLC 50.8% | NCI-H460 lung 18.5% | HOP-92 NSCLC 86.2% | NCI-H522 lung 11.9% | A549/ATCC NSCLC 42% | 786-0 renal 53.3% | COLO 205 colon 23% | DU-145 prostate 33.5% | K-562 leukemia 13.7% | MALME-3M melanoma 61.8% | MDA-MB-231 breast 24.4% | SF-268 CNS 70% | SF-295 CNS 39.6% | UACC-257 melanoma 47.5% | M14 melanoma 23.3%
active: RXF 393 renal -3.07% | SF-539 CNS 1.12%

O=C(CN1C(=O)S/C(=C\C(Cl)=C\c2ccccc2)C1=O)NCCCn1ccnc1
active: NCI-H522 lung -3.5% | 786-0 renal 9.43% | COLO 205 colon 4.93% | K-562 leukemia 5.22% | RXF 393 renal -25.9%
inactive: NCI-H23 lung 24% | NCI-H226 lung 41.9% | NCI-H322M lung 90.8% | HOP-62 NSCLC 84.9% | NCI-H460 lung 68.5% | HOP-92 NSCLC 52.5% | A549/ATCC NSCLC 85.2% | DU-145 prostate 31.5% | MALME-3M melanoma 25.4% | MDA-MB-231 breast 21.5% | SF-268 CNS 86.7% | SF-295 CNS 79.8% | SF-539 CNS 15.2% | UACC-257 melanoma 75.1% | M14 melanoma 21.3%

CC(=O)c1c(C)nc2ccccc2c1/C=C/c1cccc(C)c1
inactive: NCI-H23 lung 61.6% | NCI-H226 lung 75.2% | NCI-H322M lung 96.9% | HOP-62 NSCLC 60.9% | NCI-H460 lung 33.8% | HOP-92 NSCLC 60.2% | NCI-H522 lung 41.5% | A549/ATCC NSCLC 43.6% | 786-0 renal 79.7% | COLO 205 colon 58.5% | DU-145 prostate 88.2% | K-562 leukemia 16.1% | MALME-3M melanoma 82.9% | MDA-MB-231 breast 63.5% | RXF 393 renal 73.1% | SF-268 CNS 81.9% | SF-295 CNS 58% | SF-539 CNS 61.7% | UACC-257 melanoma 73.5% | M14 melanoma 46.3%

CCOc1ccccc1NC(=O)c1cc2ccccc2cc1O
inactive: NCI-H23 lung 16.4% | NCI-H226 lung 71.8% | NCI-H322M lung 84.1% | HOP-62 NSCLC 98.4% | NCI-H460 lung 26.9% | NCI-H522 lung 12.9% | A549/ATCC NSCLC 36.8% | 786-0 renal 70.7% | COLO 205 colon 111% | DU-145 prostate 78.5% | K-562 leukemia 22.8% | MALME-3M melanoma 49.8% | MDA-MB-231 breast 54.9% | RXF 393 renal 63.2% | SF-268 CNS 80.6% | SF-295 CNS 106% | SF-539 CNS 84.6% | UACC-257 melanoma 54.2% | M14 melanoma 64.6%
active: HOP-92 NSCLC 5.82%

COc1ccc(/C=C2\COc3ccc(O)c(O)c3C2=O)c(OC)c1OC
active: NCI-H522 lung -45.2% | K-562 leukemia 9.86% | MDA-MB-231 breast -2.18% | SF-539 CNS -9.26%
inactive: NCI-H23 lung 38.6% | NCI-H226 lung 63.9% | NCI-H322M lung 56.2% | HOP-62 NSCLC 17.7% | NCI-H460 lung 24.9% | HOP-92 NSCLC 38.9% | A549/ATCC NSCLC 43.1% | 786-0 renal 28% | COLO 205 colon 72.3% | DU-145 prostate 13.9% | MALME-3M melanoma 24.2% | RXF 393 renal 50.8% | SF-268 CNS 48% | SF-295 CNS 91.7% | UACC-257 melanoma 45.6% | M14 melanoma 38.4%
